Measurements published in PubChem BioAssay (NCATS).
Records with an inconclusive call do not appear. The source made the active and inactive calls. Calls follow the shape of the dose curve; as a rule, active = well fitted inhibition curve with a large enough effect; inconclusive = small, poorly fitted or top-dose-only effect; inactive = flat fitted curve, though single readings scatter.

What was measured:
Assay in all cases: qHTS profiling for inhibitors of Plasmodium falciparum proliferation (AID 504749); also: nearly all actives have a fitted effect of over 60% in size
Conditions in all cases: P. falciparum in erythrocytes, SYBR Green DNA, 72 h; series mostly up to 28.7 µM
CP291 = system: CP291
Method in brief: (§1)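 Three-day growth assay of blood-stage parasites in erythrocytes (0.3% parasitemia, 2.5% hematocrit) at 37 C, 5% CO2, quantified by SYBR Green DNA staining after overnight detergent lysis.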

CP297 = system: CP297
Method in brief: as §1

CP305 = system: CP305
Method in brief: as §1

CP315 = system: CP315
Method in brief: as §1

CP325 = system: CP325
Method in brief: as §1

CP329 = system: CP329
Method in brief: as §1

DFO2036 = system: DFO2036
Method in brief: as §1

DIV14 = system: DIV14
Method in brief: as §1

DIV17 = system: DIV17
Method in brief: as §1

CP335 = system: CP335
Method in brief: as §1

Measured: Potency
Potency is read from the fitted curve at half-maximal effect.

CNC1(C)C2CCC(C2)C1(C)C (configuration not stated)
inactive: CP291 | CP297 | CP305 | CP315 | CP325 | CP329 | DFO2036 | DIV14 | DIV17

CN(C)C(=O)Oc1ccc[n+](C)c1
inactive: CP291 | CP297 | CP305 | CP315 | CP325 | CP329 | CP335 | DFO2036 | DIV14 | DIV17

OCCN1CCN(CC/C=C2/c3ccccc3Sc3ccc(C(F)(F)F)cc32)CC1
active: CP291 9.53 µM | CP297 6.75 µM | CP305 7.57 µM | CP325 6.01 µM | CP329 6.75 µM | CP335 4.26 µM | DIV17 6.75 µM

COC(=O)[C@H]1[C@H]2C[C@@H]3c4[nH]c5cc(OC)ccc5c4CCN3C[C@H]2C[C@@H](OC(=O)c2cc(OC)c(OC)c(OC)c2)[C@@H]1OC
active: CP291 15.1 µM | CP297 3.38 µM | CP315 16.9 µM | CP325 13.5 µM | CP329 13.5 µM | CP335 8.49 µM | DIV14 1.69 µM | DIV17 1.51 µM

CCCCNc1ccc(C(=O)OCCN(C)C)cc1
inactive: CP291 | CP297 | CP305 | CP315 | CP335

C[C@H](CS)C(=O)N1CCC[C@H]1C(=O)O
inactive: CP291 | CP297 | CP305 | CP315 | CP325 | CP329 | CP335 | DFO2036 | DIV14 | DIV17

CCN1CCc2nc(N)oc2CC1
inactive: CP291 | CP297 | CP305 | CP315 | CP325 | CP329 | CP335 | DFO2036 | DIV14 | DIV17

Cc1scc2c1N(C(=O)CN1CCN(C)CC1)c1ccccc1NC2=O
inactive: CP291 | CP297 | CP305 | CP315 | CP325 | CP329 | CP335 | DFO2036 | DIV14 | DIV17

COC(=O)C1=C(C)NC(C)=C(C(=O)OC(C)(C)CN(C)CCC(c2ccccc2)c2ccccc2)C1c1cccc([N+](=O)[O-])c1 (configuration not stated)
active: CP291 3.79 µM | CP297 3.79 µM | CP305 5.36 µM | CP315 4.26 µM | CP325 6.01 µM | CP329 3.79 µM | CP335 1.51 µM | DFO2036 3.55 µM | DIV14 3.79 µM | DIV17 3.38 µM

Cc1ccc(S(=O)(=O)NC(=O)NN2CCCCCC2)cc1
inactive: CP291 | CP297 | CP305 | CP315 | CP325 | CP329 | CP335 | DFO2036 | DIV14 | DIV17

CCNC(=O)N1CCN(CCCC(c2ccc(F)cc2)c2ccc(F)cc2)CC1
active: CP291 6.01 µM | CP297 6.01 µM | CP305 6.01 µM | CP315 6.75 µM | CP325 2.13 µM | CP335 1.9 µM | DFO2036 2.51 µM | DIV14 7.57 µM | DIV17 13.5 µM

Brc1c(NC2=NCCN2)ccc2nccnc12
inactive: CP291 | CP297 | CP305 | CP315 | CP325 | CP329 | DFO2036

NC(=O)c1cn(Cc2c(F)cccc2F)nn1
inactive: CP291 | CP297 | CP305 | CP315 | CP325 | CP329 | CP335 | DFO2036 | DIV14 | DIV17

CCN(Cc1ccncc1)C(=O)C(CO)c1ccccc1 (configuration not stated)
inactive: CP291 | CP297 | CP305 | CP315 | CP325 | CP329 | CP335 | DFO2036 | DIV14 | DIV17

CCN(CC)CCCN(c1ccccc1)C1Cc2ccccc2C1
active: CP291 7.57 µM | CP297 13.5 µM | CP305 6.75 µM | CP325 8.49 µM | CP329 12 µM | CP335 4.78 µM | DFO2036 5.01 µM | DIV14 2.13 µM | DIV17 4.26 µM

NC1=NCC2c3ccccc3Cc3ccccc3N12 (configuration not stated)
active: DIV17 13.5 µM
inactive: CP291 | CP297 | CP305 | CP315 | CP325 | DFO2036

Cc1nc2c([nH]1)c(=O)n(C)c(=O)n2Cc1ccco1
inactive: CP291 | CP297 | CP305 | CP315 | CP325 | CP329 | CP335 | DFO2036 | DIV14 | DIV17

COC(=O)[C@@H](N)Cc1ccc(O)c(O)c1
inactive: CP291 | CP297 | CP305 | CP315 | CP325 | CP329 | DFO2036

Nc1nc(N)c2nc(-c3ccccc3)c(N)nc2n1
inactive: CP291 | CP297 | CP305 | CP315 | CP325 | CP329 | DFO2036 | DIV14 | DIV17
